L3MBTL1 block = inhibitors of human L3MBTL1 | Q9Y468 | AlphaScreen L3MBTL1–H3K9me1 peptide binding | Potency, µM (doses to about 57.1 µM), inactives show top-dose activity, negative = inhibition, actives largely listed as inhibitors | hit rate 0.66% among 230,000 | AID 485360; note: % is set by controls: 0 for no effect and ±100 for the full control effect; nearly all actives have a fitted effect of over 60% in size
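AlphaScreen proximity signal between nickel-chelate acceptor and streptavidin donor beads (final 10 ug/mL) reports binding of 50 nM L3MBTL1 to 75 nM biotin-H3 K9me1 peptide; complex incubated with compounds 30 min at room temperature; cefsulodin titration as control.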
G9a inh = G9a (human) methyltransferase inhibition; Q96KQ7; G9a H3K9 monomethylation, AlphaScreen, 2 h; Potency, µM (highest dose often 102 µM), inactives show at the highest dose activity, negative = inhibition, most hits filed as inhibitors; hit rate 8.8% among 350,000; AID 504332; note: % is set by controls: 0 for no effect and ±100 for the full control effect; nearly all actives have a fitted effect of over 75% in size
Target sequence (Q96KQ7 913-1193 limits assumed): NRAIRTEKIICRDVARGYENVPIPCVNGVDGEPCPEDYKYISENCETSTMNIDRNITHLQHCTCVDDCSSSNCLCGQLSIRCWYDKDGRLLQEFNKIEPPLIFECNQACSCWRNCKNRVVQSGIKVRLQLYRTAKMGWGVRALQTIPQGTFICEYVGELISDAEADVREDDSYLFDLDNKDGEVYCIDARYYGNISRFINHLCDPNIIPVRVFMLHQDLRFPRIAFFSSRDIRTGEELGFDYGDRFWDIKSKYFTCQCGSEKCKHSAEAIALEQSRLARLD
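Quantitative HTS format: methyltransferase activity on a biotin-tagged H3K9 peptide is measured by AlphaScreen, using a rabbit anti-monomethyl-H3K9 antibody with streptavidin donor and anti-IgG acceptor beads. Final levels are 20 nM enzyme, 500 nM peptide, 20 uM SAM; 2 h RT.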
JMJD2A Tudor = JMJD2A Tudor domain (human) inhibition; O75164; AlphaScreen JMJD2A-Tudor / H3K4me3 peptide binding; Potency, µM (titrated, usually from 114 µM), for inactives: at the top dose activity change, negative = inhibition, hits mostly inhibitors; hit rate 4.4% among 390,000; AID 504339; note: % is set by controls: 0 for no effect and ±100 for the full control effect; nearly all actives have a fitted effect of over 50% in size
Sfp PPTase inh = blocks B. subtilis Sfp PPTase activity; Biochemical Sfp PPTase activity, qHTS; hit rate 3.5% among 310,000; Potency, µM, inactives show largest response in the series, negative = inhibition, hits mostly inhibitors;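 note: the enzyme is Sfp with the accession as filed and its product quenches rhodamine fluorescence; 0% = enzyme reaction without inhibitor and -100% = no enzyme wells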
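Sfp 15 nM + cpd, 15 min RT; start w/ rhodamine-CoA 5 uM, BHQ-2-YbbR 12.5 uM (final); 50 mM Hepes pH 7.6, 10 mM MgCl2, 0.01% NP-40, 0.01% BSA; read 525/598 nm at 0 and 30 min.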
HP1b chromo inh = inhibitors of HP1-beta chromodomain binding to methylated histone tails | Potency, µM (series often up to 114 µM), inactives show at the top dose activity change, negative = inhibition, actives largely listed as inhibitors | hit rate 0.56% among 390,000 | P83916 | AID 540317 | AlphaScreen HP1-beta / biotin-H3K9me3 peptide binding; note: nearly all actives have a fitted effect of over 70% in size
Target sequence (P83916 whole entry, looked up): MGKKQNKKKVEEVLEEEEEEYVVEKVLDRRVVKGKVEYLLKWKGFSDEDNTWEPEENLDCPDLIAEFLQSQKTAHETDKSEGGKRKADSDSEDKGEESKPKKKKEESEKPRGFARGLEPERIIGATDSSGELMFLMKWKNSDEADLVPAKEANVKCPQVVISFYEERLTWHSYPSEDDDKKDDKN
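Compound inhibition of the preformed complex between 50 nM HP1-beta and 50 nM biotinylated H3K9me3 peptide was read by AlphaScreen. Buffer was PBS pH 7.4 with 0.01% Tween-20. Incubations ran 30 min at room temperature, with 10 ug/mL donor/acceptor beads.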
BAZ2B inh = blocks human BAZ2B | Q9UIF8 | AlphaScreen BAZ2B-H3K14Ac peptide displacement | Potency, µM (doses to about 114 µM), for inactives: at the highest dose activity change, negative = inhibition, usual class: inhibitors | hit rate 4.4% among 360,000; note: % is set by controls: 0 for no effect and ±100 for the full control effect; nearly all actives have a fitted effect of over 60% in size
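Multi-concentration screen (max 110 uM) measuring displacement of acetylated histone H3 peptide from BAZ2B by AlphaScreen, using 50 nM protein, 50 nM peptide and 10 ug/mL streptavidin donor plus Ni-chelate acceptor beads.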
Numbers without * were called inactive; ? = inconclusive; · = no result shown; ! = a repeat was not active; [ ] = another dose, or the depositor's remark. Hits are enriched below; roughly 12% of the tested compounds scored in any of these assays. Calls come from the whole dose curve; as a rule, active = well fitted curve in the direction sought with a large enough effect; inconclusive = small, poorly fitted or top-dose-only effect, or another doubt; inactive = no such curve, though single readings can be large; an effect the other way counts as inactive or inconclusive. Potency is the fitted concentration of half-maximal effect.

SMILES	L3MBTL1 block	G9a inh	JMJD2A Tudor	Sfp PPTase inh	HP1b chromo inh	BAZ2B inh
O=C(CN1CCCC1)Nc1nc(-c2ccc3c(c2)CCN3C(=O)c2ccccc2F)cs1	·	?	?	-5%	-6%	-28%
Cc1ccc(S(=O)(=O)C2(C(=O)Nc3ccc(Cl)c(C(F)(F)F)c3)CC2)cc1	·	21%[59 µM]	12%	·	71%	33%
O=c1c(O)c(-c2ccccc2)oc2cccc(O)c12	·	·	·	12%	·	·
Cc1ccc(N2CC3=C(C2=O)C(c2ccccc2)NC(=O)N3C)cc1 (centres undefined)	2%	1%[59 µM]	-2%	5%	37%	2%
O=[N+]([O-])/C=C/c1cc2ccccc2[nH]1	-10%	18µM*	-29%	-7%	21%	-29%
COc1ccc(CCNC(=O)COC(=O)Cc2ccccc2[N+](=O)[O-])cc1	4%	·	-10%	·	18%	·
O=C(CN1CCN(C2CCCCC2)CC1)c1ccc2cc[nH]c2c1	·	28µM*	-35%	4%	21%	-26%
COc1cc(OC)c(NC(=O)C2CC(=O)N(c3ccc4c(c3)OCCO4)C2)cc1Cl (centres undefined)	-4%	45µM*	-24%	·	-8%	4%
COc1ccc(NS(=O)(=O)c2ccc3oc(=S)[nH]c3c2)cc1	-4%	35µM*	4%[11.4 µM]	5%	38%	-21%
COc1ccc(C(=O)Nc2cccc(C(=O)Nc3cc(C)ccn3)c2)cc1	·	·	-13%	·	79%	·
Cc1ccc(C)c(CNC(=O)C2CCN(c3nc4ccccc4nc3C(F)(F)F)CC2)c1	·	10%[59 µM]	-10%	·	1%	-2%
Cc1nnc(NC(=O)CSc2ccc3nnc(-c4ccccn4)n3n2)s1	·	-33%	79µM*	-2%	34%	·
Cc1cc(=O)[nH]c(N/N=C/c2c(O)n(-c3ccccc3)c(=O)c3ccccc23)n1	-7%	?	?	-1%	0%	40µM*
CCOc1ccc(CCNC(=O)C2Cc3ccccc3N2C(=O)CC)cc1OCC (centres undefined)	·	8%[12.7 µM]	-2%	·	30%	-10%
Cc1cccc(NC(=O)Nc2nnc(N(C)C3CCCCC3)s2)c1C	·	-6%[59 µM]	-15%	·	19%	-12%
Oc1ccc(/C=N/N2CCCCC2)c(O)c1O	·	1.6µM*	8.9µM*	7.9µM*	-22%[57 µM]	?
C/C(C=O)=C/c1ccccc1	-2%	-4%[0.501 µM]	-14%	·	20%	7%
COc1ccccc1CNC(=O)CCn1c(=O)c2ccccc2n(CC(=O)Nc2ccc(C)cc2)c1=O	·	-7%[59 µM]	0%	·	12%	?
CCN(CC)S(=O)(=O)c1cccc(C(=O)NC2=NCCS2)c1	-2%	50µM*	-16%	22%	14%	-2%
COc1ccc(NC(=S)c2ccc3ccccc3n2)cc1	·	7.9µM*	40µM*	22µM*	10µM*	11µM*
Cc1ccc(N=Cc2c(O)c3ccccc3oc2=O)cc1F	·	35µM*	-10%	8%	22%	-16%
O=C(CNc1ccc2c(c1)OCO2)N/N=C\c1ccccc1Cl	0%	?	?	-33%	?	50µM*
Cc1ccc(C(=O)Nc2ccc(N3CCN(C)CC3)cc2)cc1C	-8%	71µM*	-26%	8%	4%	-37%
C#C[C@]1(O)CC[C@H]2[C@H]3CCC4=Cc5oncc5C[C@]4(C)[C@@H]3CC[C@]21C	·	·	·	-22%	·	·
Cc1ccc(-n2nc(C)c3c(C)c(CCC(=O)NCc4ccccc4Cl)c(C)nc32)cc1C	·	13%[59 µM]	-10%	·	15%	-3%
SMILES	L3MBTL1 block	G9a inh	JMJD2A Tudor	Sfp PPTase inh	HP1b chromo inh	BAZ2B inh
CC1=C(C(=O)Nc2ccccc2C)C(c2ccccn2)n2ncnc2N1 (centres undefined)	·	-1%[59 µM]	-18%	·	11%[57 µM]	0%
COc1ccccc1CN1CCN(C(=O)c2ccncc2)CC1	·	?	7.9µM*	?	?	25µM*
Cc1ccc(S(=O)(=O)Nc2cc3c(C(=O)OCc4ccccc4)c(C)oc3c3ccccc23)c(C)c1	·	?	-26%	·	1%	-26%
CCCC(=O)NC(c1ccc(N(C)C)cc1)c1ccc2cccnc2c1O (centres undefined)	?	4%[59 µM]	22µM*	18%	-17%	7%[0.457 µM]
CCC(C)NC(=O)c1ccccc1NC(=O)C1COc2ccccc2O1 (centres undefined)	2%	2%	-13%	9%	32%	-2%
CCOc1ccc(NCc2nnc(SCc3ccc(Cl)cc3)n2-c2ccccc2)cc1	?	25µM*	22µM*	14%	?	14µM*
O=C(CN1C(=O)c2ccccc2C1=O)OCC(=O)c1ccc(F)cc1	5%	50µM*	-21%	·	10%	5%
CCN1CCN(C(=O)c2ccc(Cl)c(S(=O)(=O)N(C)c3ccccc3)c2)CC1	0%	18µM*	-9%	·	14%	-1%
CCN1CCN(CCOc2ccccc2OCc2ccccc2)CC1	-6%	20µM*	13µM*	-11%	?	22µM*
CN(C)c1ccc(S(=O)(=O)NCC(=O)OCC(=O)NC(=O)C2CCCCC2)cc1[N+](=O)[O-]	-3%	3%[12.7 µM]	-15%	·	9%	-7%
CCOc1cc(-c2sc(Nc3ccccc3)n[n+]2-c2ccc(F)cc2)ccc1OC	3%	·	?	3%	38%	-5%
COc1ccc(CCn2c(-n3nc(C)cc3C)nc3c2c(=O)[nH]c(=O)n3C)cc1	·	·	3.2µM*	·	-14%	·
COc1cccc2c1cc1c(=O)n(CC(=O)NCc3ccc(N(C)C)cc3)nc(C)n12	·	-3%[59 µM]	-9%	·	33%	-13%
O=C(O)c1cc(NN=Nc2ccc(Br)cc2)cc([N+](=O)[O-])c1	-6%	32µM*	?	7%	-2%	-11%
CCCn1c(SCC(=O)Nc2cc(S(=O)(=O)N3CCOCC3)ccc2OC)n[nH]c1=O	0%	3.2µM*	-6%	40µM*	-6%	-24%
COc1ccc(CNc2cc(-c3ccccc3Cl)ncn2)c(OC)c1	·	6%[0.501 µM]	·	26%	·	·
Cc1ccc2cc(N)ccc2n1	-9%	·	-13%	6%	7%	-12%
Cc1cc(OCCN2CCCCC2)nc2ccccc12	·	-6%[12.7 µM]	?	13%	5%	-23%
Cc1ccc(SCC(=O)c2ccc(CC(=O)O)s2)cc1	?	·	?	-77%	4%	50µM*
Cc1ccc(S(=O)(=O)N2CCOCC2)cc1NC(=O)CNC(C)c1ccccc1 (centres undefined)	-3%	·	1.3µM*	·	?	·
CC1=C(c2ccc(C)cc2)S(=O)(=O)NC1=NCc1cccc(F)c1	·	-44%[59 µM]	-27%	·	9%	?
CCOc1cc(CNc2ccc(N3CCCCC3)cc2)cc(Br)c1OCC(=O)NC(C)(C)C	28µM*	10µM*	10µM*	-46%	?	11µM*

High-throughput results as filed in PubChem BioAssay.
